Structures are written as SMILES. The whole screen tested about 16,000 compounds, of which about 250 (1.6%) were called active. Shown is part of a subset that was picked to be rich in actives. Values without a mark were called inactive.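 Rule for the calls: active = inhibition above the average over every tested compound plus 3 SD (cut at about 40% in these data); inactive = the rest.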

This assay concerns Hepatitis C virus NS3 helicase. The experiment in a line: HCV NS3 helicase inhibitors, primary screen, biochemical, fluorescence polarization, ChemBridge library (AID 687043). The note with it: NS3h Cy5-dT15 DNA binding, at 100 µM, stronger effect = higher value. On the technique in general: Fluorescence polarisation rises when a labelled molecule tumbles more slowly, as on binding a larger partner.
As to `CCOc1cc(C=C2C(=O)NC(=O)NC2=O)cc(Br)c1OCCOc1ccccc1C`, the inhibition (commonly the drop in the measured response relative to a control, in per cent) is 51.3% (active).
To `Cc1ccccc1CN1CCN(C(=O)COc2ccc(Cl)cc2)CC1` belongs 8.5%.
Regarding `Nc1ccc(Cc2ccc(N)c(Cl)c2)cc1Cl`, the inhibition is 7.3%.
To `COc1cccc(CN2CCN(Cc3ccccc3OC)CC2)c1` belongs -10.1%; to `COc1cc(C)cc2oc(=O)c3c(c12)CCC3`, -2.5%.
